Data reported in PubChem BioAssay (NCATS).
Records with an inconclusive call do not appear. The source made the active and inactive calls. The call rests on the fitted dose curve; in most records, active means well fitted inhibition curve with a large enough effect; inconclusive means small, poorly fitted or top-dose-only effect; inactive means flat fitted curve, though single readings scatter.

Columns and labels:
Assay in all cases: qHTS profiling for inhibitors of Plasmodium falciparum proliferation (AID 504749); further: nearly all actives have a fitted effect of over 60% in size
Settings in all cases: P. falciparum in erythrocytes, SYBR Green DNA, 72 h; series mostly up to 28.7 µM
[1] = test system: CP286
Procedure, shortened: (§1)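 Each compound contacts P. falciparum-infected red blood cells for 72 h at 37 C; lysis buffer (Tris, EDTA, saponin, Triton X, SYBR Green I) is added and fluorescence measured next morning; values normalized to controls.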

[2] = test system: CP315
Procedure, shortened: as §1

[3] = test system: CP325
Procedure, shortened: as §1

[4] = test system: CP329
Procedure, shortened: as §1

[5] = test system: DIV30
Procedure, shortened: as §1

[6] = test system: Dd2
Procedure, shortened: as §1

[7] = test system: ECU
Procedure, shortened: as §1

[8] = test system: FAB9
Procedure, shortened: as §1

[9] = test system: GB4
Procedure, shortened: as §1

[10] = test system: ICS
Procedure, shortened: as §1

[11] = test system: JCK
Procedure, shortened: as §1

[12] = test system: CP291
Procedure, shortened: as §1

[13] = test system: CP305
Procedure, shortened: as §1

[14] = test system: CP335
Procedure, shortened: as §1

[15] = test system: DFO2036
Procedure, shortened: as §1

[16] = test system: DIV14
Procedure, shortened: as §1

[17] = test system: HB3
Procedure, shortened: as §1

[18] = test system: N140
Procedure, shortened: as §1

[19] = test system: DIV17
Procedure, shortened: as §1

[20] = test system: CP297
Procedure, shortened: as §1

Measured: Potency
Potency means the concentration at half of the fitted maximal effect.

Cc1cc2c(OCC(CNC(C)(C)C)OC(=O)c3ccccc3)cccc2[nH]1 (stereo not given)
inactive: [2] | [3] | [4] | [5] | [7] | [8] | [11]
active: [1] 8.91 µM | [6] 3.98 µM | [9] 10.7 µM | [10] 8.91 µM

CC1(COc2ccc(CC3SC(=O)NC3=O)cc2)CCCCC1 (stereo not given)
not listed: [19] | [20]
inactive: all other assays above

Cc1cc(CC(=O)O)c(C)n1-c1ccc(Cl)cc1
inactive: [1] | [12] | [13] | [2] | [3] | [4] | [15] | [8] | [17] | [11]
active: [19] 16.9 µM | [10] 8.91 µM

CCN(CC)CCOc1ccc2c(c1)C(=O)c1cc(OCCN(CC)CC)ccc1-2
inactive: [2]
active: [1] 10 µM | [16] 13.5 µM | [19] 9.53 µM | [6] 12.6 µM | [7] 8.91 µM | [9] 12 µM | [17] 11.2 µM

NCCNc1cccc2ccccc12
active: [19] 15.1 µM
not listed: [6] | [9] | [10] | [14] | [15] | [16] | [20]
inactive: all other assays above

CCCN(CCc1cccs1)[C@H]1CCc2c(O)cccc2C1
active: [1] 10 µM | [12] 10.7 µM | [20] 6.75 µM | [13] 13.5 µM | [3] 12 µM | [14] 8.49 µM | [15] 10 µM | [16] 4.26 µM | [19] 3.01 µM | [5] 5.36 µM | [6] 2.51 µM | [7] 2.82 µM | [9] 1.69 µM | [17] 10 µM | [10] 0.794 µM | [18] 3.16 µM

COc1cc(O)c(C(=O)c2ccccc2)cc1S(=O)(=O)O
active: [10] 3.55 µM
not listed: [7] | [9] | [13] | [14] | [16] | [17] | [18] | [19]
inactive: all other assays above

CC(C)Cc1ccc(CC(=O)O)cc1
not listed: [2]
inactive: all other assays above

CCCCCCCCCCCCCC(=O)OC(C)C
not listed: [5] | [20]
inactive: all other assays above

CCCCCCCCNC(C)C(O)c1ccc(SC(C)C)cc1 (stereo not given)
active: [1] 1 µM | [12] 1.9 µM | [13] 2.69 µM | [2] 3.01 µM | [3] 3.01 µM | [4] 3.01 µM | [14] 0.601 µM | [16] 0.675 µM | [19] 0.757 µM | [5] 0.675 µM | [6] 0.447 µM | [7] 0.355 µM | [8] 1.41 µM | [9] 0.536 µM | [17] 0.891 µM | [10] 0.0891 µM | [11] 3.16 µM

COc1ccc(C(=O)c2ccccc2)c(O)c1
inactive: [1] | [12] | [20] | [2] | [3] | [4] | [15] | [8] | [11]
active: [17] 10 µM | [10] 2.82 µM

CN(C)C(=O)Nc1ccc(Cl)c(Cl)c1
active: [16] 3.01 µM | [19] 4.78 µM
inactive: [1] | [12] | [3] | [15] | [7] | [8] | [11]

Cc1cc(-c2ccccc2)nnc1NCCN1CCOCC1
active: [19] 8.49 µM
not listed: [3] | [5] | [6] | [7] | [10] | [12] | [16]
inactive: all other assays above

Oc1ccc(Cl)cc1Cc1cc(Cl)ccc1O
active: [18] 11.2 µM
inactive: [1] | [20] | [13] | [2] | [4] | [14] | [15] | [6] | [8] | [17]

O=C1C(CCS(=O)c2ccccc2)C(=O)N(c2ccccc2)N1c1ccccc1 (stereo not given)
not listed: [2]
inactive: all other assays above

CN1CCN(C2=Nc3cc(F)ccc3Cc3ccccc32)CC1
active: [6] 14.1 µM
not listed: [9] | [10] | [14] | [16] | [18] | [19] | [20]
inactive: all other assays above

NC(=O)C1(N2CCCCC2)CCN(CCCC(=O)c2ccc(F)cc2)CC1
not listed: [6] | [9] | [12] | [13] | [14] | [16] | [19] | [20]
inactive: all other assays above

OC[C@H]1O[C@@H]2O[C@H]3[C@H](O)[C@@H](O)[C@@H](O[C@H]4[C@H](O)[C@@H](O)[C@@H](O[C@H]5[C@H](O)[C@@H](O)[C@@H](O[C@H]6[C@H](O)[C@@H](O)[C@@H](O[C@H]7[C@H](O)[C@@H](O)[C@@H](O[C@H]8[C@H](O)[C@@H](O)[C@@H](O[C@H]1[C@H](O)[C@H]2O)O[C@@H]8CO)O[C@@H]7CO)O[C@@H]6CO)O[C@@H]5CO)O[C@@H]4CO)O[C@@H]3CO
not listed: [19] | [20]
inactive: all other assays above

CC(C)NCC(O)c1ccc2ccccc2c1 (stereo not given)
active: [1] 11.2 µM | [14] 12 µM | [16] 6.75 µM | [19] 6.75 µM | [5] 12 µM | [6] 7.08 µM | [7] 3.98 µM | [9] 6.75 µM | [17] 12.6 µM | [10] 2 µM | [18] 4.47 µM
inactive: [4]

CCCCNc1ccc(C(=O)OCCOCCOCCOCCOCCOCCOCCOCCOCCOC)cc1
not listed: [2] | [16]
inactive: all other assays above

CC(=O)N[C@@H](CCC(=O)O)C(=O)O
not listed: [9] | [12]
inactive: all other assays above

CCOCCn1c(N2CCCN(C)CC2)nc2ccccc21
inactive: [1] | [12] | [2] | [3] | [4] | [7] | [8] | [17] | [11] | [18]
active: [16] 7.57 µM | [19] 7.57 µM

CN(CCCN1c2ccccc2CCc2ccccc21)CC(=O)c1ccc(Cl)cc1
inactive: [13] | [2] | [8]
active: [1] 7.08 µM | [14] 13.5 µM | [16] 4.26 µM | [19] 4.78 µM | [6] 7.08 µM | [7] 10 µM | [17] 12.6 µM | [10] 2 µM | [18] 7.94 µM

C#C[C@]1(O)CC[C@H]2[C@@H]3CCC4=Cc5oncc5C[C@]4(C)[C@H]3CC[C@@]21C
not listed: [20]
inactive: all other assays above

CNCCc1ccccn1
not listed: [20]
inactive: all other assays above

CN(C)CCC[C@@]1(c2ccc(F)cc2)OCc2cc(C#N)ccc21
not listed: [2] | [6] | [20]
inactive: all other assays above

O=C1C(=O)c2ccccc2C(O)=C1C1CCC(c2ccc(Cl)cc2)CC1 (stereo not given)
active: [1] 0.0011 µM | [12] 0.0064 µM | [13] 0.0051 µM | [2] 0.0057 µM | [3] 0.0064 µM | [14] 0.0032 µM | [15] 0.0032 µM | [16] 0.0064 µM | [19] 0.0091 µM | [5] 0.0051 µM | [6] 0.0035 µM | [7] 0.0032 µM | [8] 0.0032 µM | [9] 0.0041 µM | [17] 0.0028 µM | [10] 0.002 µM | [11] 0.0056 µM | [18] 0.005 µM
